Results as given in PubChem BioAssay (NCATS).
Inconclusive results are not listed. Entries that show only a call come without a potency. A number with no mark means an inactive call. Activity calls are given as the source filed them. Calls come from the whole dose curve; as a rule, active = well fitted curve in the direction sought with a large enough effect; inconclusive = small, poorly fitted or top-dose-only effect, or another doubt; inactive = no such curve, though single readings can be large; an effect the other way counts as inactive or inconclusive.

Key:
[1] = target: Cellular tumor antigen p53 (Homo sapiens) (UniProt P04637); test: Primary qHTS for small molecule compounds that upregulate eGFP-tagged delta133p53alpha (in N-terminal) cells. (AID 2060322); details: NCI-H358 eGFP-delta133p53alpha fluorescence, 24 h; activation: stronger effect = higher value; note: nearly all actives have a fitted effect of over 75% in size
Outline: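 NCI-H358 cells pre-induced 24 h with 10 ng/ml doxycycline to express N-terminal eGFP-delta133p53alpha, then dosed 24 h at 37C without doxycycline; fixed, Hoechst-stained, GFP intensity by laser scanning cytometry, normalized to DMSO (0%) and 57.5 uM 5-azacytidine (100%).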

[2] = target: Aldehyde dehydrogenase, mitochondrial (Homo sapiens) (UniProt P05091); test: qHTS for Inhibitors of the Aldehyde Dehydrogenase Family (ALDH2) Primary screen (AID 2061308); details: ALDH2 enzyme inhibition qHTS, 1536-well; series mostly up to 56 µM; note: nearly all actives have a fitted effect of over 55% in size
[3] = target: Retinaldehyde dehydrogenase 3 (Homo sapiens) (UniProt P47895); test: qHTS for Inhibitors of the Aldehyde Dehydrogenase Family (ALDH1A3) Primary screen (AID 2061315); details: ALDH inhibition qHTS; series mostly up to 56 µM; note: potency is the fitted concentration of half-maximal effect

Chain of Cellular tumor antigen p53 (Homo sapiens) (P04637 whole entry, looked up): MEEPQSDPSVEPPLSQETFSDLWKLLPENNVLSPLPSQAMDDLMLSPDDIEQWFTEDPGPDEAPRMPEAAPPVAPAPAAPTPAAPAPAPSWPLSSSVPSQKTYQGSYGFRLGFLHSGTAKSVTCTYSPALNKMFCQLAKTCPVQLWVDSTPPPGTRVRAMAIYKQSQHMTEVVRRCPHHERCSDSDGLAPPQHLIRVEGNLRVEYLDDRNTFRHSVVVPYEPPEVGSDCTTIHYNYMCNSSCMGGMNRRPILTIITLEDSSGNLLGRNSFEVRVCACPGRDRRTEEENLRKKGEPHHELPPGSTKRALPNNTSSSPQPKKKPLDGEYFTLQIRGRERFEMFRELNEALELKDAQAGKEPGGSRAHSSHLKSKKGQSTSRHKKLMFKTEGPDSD

Structure (SMILES)	activation [1] [%]	Potency [2]	Potency [3]	activity change, negative = inhibition [2]	activity change, negative = inhibition [3]
COC(=O)C1=COC(OC2OC(CO)C(O)C(O)C2O)C2C1CC(OC(=O)C(O)CC(=O)O)C2C (stereo unspecified)	10.7	inactive	inactive	–	–
N#Cc1ccc2ncnc(NCCc3ccccc3)c2c1	-3.57	inactive	inactive	–	–
CCC(CCO[C@@H]1O[C@H](CO[C@H]2OC[C@](O)(CO)[C@H]2O)[C@@H](O)[C@H](O)[C@H]1O)C(C)(C)O (stereo partly specified)	-6.87	inactive	inactive	–	–
C[C@@H]1O[C@@H](O[C@H]2[C@H](OC(=O)[C@]34CCC(C)(C)C[C@H]3C3=CCC5[C@@]6(C)C[C@H](O)[C@H](O[C@@H]7O[C@H](CO)[C@@H](O)[C@H](O)[C@H]7O)[C@@](C)(CO)C6[C@H](O)C[C@@]5(C)[C@]3(C)C[C@H]4O)OC[C@H](O)[C@@H]2O)[C@H](O)[C@H](O)[C@H]1O[C@@H]1OC[C@@H](O)[C@H](O[C@H]2OC[C@](O)(CO)[C@H]2O)[C@H]1O (stereo partly specified)	27.7	–	–	5.31% [at 11.2 µM]	-7.49% [at 11.2 µM]
CC(C)(O)/C=C/CC(C)(O)C1C(O)CC2(C)C3CCC4C(C)(C)C(=O)CCC4(C)C3CCC12C (stereo unspecified)	2.29	inactive	inactive	–	–
C=CC1(C)C=C2CC[C@H]3[C@@](C)(C(=O)O)CCC[C@]3(C)C2CC1 (stereo partly specified)	-0.763	inactive	inactive	–	–
CCCCCCCCC(=O)N[C@H](CN1CCCC1)[C@H](O)c1ccc2c(c1)OCCO2	-1	inactive	inactive	–	–
CC1(CCOC2OC(CO)C(O)C(O)C2O)CCC23OC2(C1)C(O)CC1C(C)(C(=O)O)CCCC13C (stereo unspecified)	-13.7	inactive	inactive	–	–
C/C=C/C(O)C1OC(=O)CC1Nc1ccc(C(=O)O)cc1 (stereo unspecified)	5.34	inactive	inactive	–	–
COc1cc(F)c(C(C)C)cc1-c1ccc(C(F)(F)F)cc1CN1C(=O)OC(c2cc(C(F)(F)F)cc(C(F)(F)F)c2)C1C (stereo unspecified)	-6.68	inactive	inactive	–	–
CC1OC(OCC2OC(OC3CCC4(C)C(CCC5(C)C4CC=C4C6CC(C)(C)CCC6(C(=O)OC6OC(CO)C(O)C(O)C6O)CCC45C)C3(C)CO)C(O)C(O)C2O)C(O)C(O)C1O (stereo unspecified)	-9.92	inactive	inactive	–	–
CCOC(=O)C(CCc1ccccc1)NC(C)C(=O)N1C(=O)N(C)CC1C(=O)O (stereo unspecified)	-5.25	inactive	inactive	–	–
C=C1C(=O)O[C@@H]2C[C@]3(C)[C@@H](CCC(C)=O)[C@@H]3C[C@H]12	5.36	inactive	inactive	–	–
C/C=C1/[C@H](O[C@@H]2O[C@H](CO)[C@@H](O)[C@H](O)[C@H]2O)OC=C(C(=O)OC)[C@H]1CC(=O)OCCc1ccc(O)c(O)c1	5.34	inactive	inactive	–	–
C=C1/C(=C/C=C2\CCC[C@]3(C)[C@@H]([C@@H](C)OCCC(O)(CC)CC)CC[C@@H]23)C[C@@H](O)C[C@@H]1O	-5	inactive	inactive	–	–
CC1(C)CCC[C@]2(C)[C@H]3CC(=O)O[C@]3(C)CC[C@@H]12	20.3	inactive	inactive	–	–
C/C1=C\[C@H]2OC(=O)[C@@H](C)[C@@H]2CC/C(C(=O)O)=C/CC1	-5.34	inactive	inactive	–	–
COc1c(O)cc2c(c1O)C(=O)O[C@H](C)[C@H]2O	-14.5	inactive	inactive	–	–
COC1=CC(=O)C=C(C)C12Oc1c(Cl)c(OC)cc(OC)c1C2=O (stereo unspecified)	1.53	inactive	inactive	–	–
COc1ccc2c3c1O[C@H]1C[C@@H](O)C=C[C@@]31CCN(C)C2	27.7	inactive	inactive	–	–
CC(O)CO[C@@H]1O[C@H](CO)[C@@H](O)[C@H](O)[C@H]1O (stereo partly specified)	-4.58	inactive	inactive	–	–
CC(C)(C)c1ccc(-c2nc3ccccc3[nH]2)cc1	-14.3	inactive	8.91 µM (active)	–	–
CCC[C@@H]1O[C@@H]2C[C@H]3[C@@H]4CCC5=CC(=O)C=C[C@]5(C)[C@H]4[C@@H](O)C[C@]3(C)[C@]2(C(=O)CO)O1	6.33	inactive	inactive	–	–
O=C(CC1C(=O)Nc2ccccc21)OC[C@H]1O[C@@H](OCCc2ccc(O)cc2)[C@H](O)[C@@H](O)[C@@H]1O (stereo partly specified)	0	inactive	inactive	–	–

Structure (SMILES)	activation [1] [%]	Potency [2]	Potency [3]	activity change, negative = inhibition [2]	activity change, negative = inhibition [3]
C/C=C(\C)C(=O)OCC1OC(OC2OC(CO)C(O)C(O)C2O)C(O)C(O)C1O (stereo unspecified)	-16.8	inactive	inactive	–	–
CC1OC(O[C@H]2CC[C@@]3(C)C(CC[C@]4(C)C3CC=C3C5CC(C)(C)CC[C@]5(C(=O)OC5OC(CO)C(OC6OC(COC7OCC(O)C(O)C7O)C(O)C(O)C6O)C(O)C5O)CC[C@]34C)C2(C)C)C(O)C(O)C1OC1OCC(OC2OCC(O)C(O)C2O)C(O)C1O (stereo partly specified)	-15.3	–	–	-20.7% [at 11.2 µM]	10.3% [at 11.2 µM]
O=C1[C@H](O[C@@H]2O[C@H](CO)[C@@H](O)[C@H](O)[C@H]2O)Oc2ccccc2N1O	14.3	inactive	inactive	–	–
C/C(=C/CO)CC[C@H]1[C@]2(C)C[C@H](O)CC(C)(C)[C@H]2CC[C@]1(C)O	-9.92	inactive	inactive	–	–
COc1cc(C#N)ccc1S(=O)(=O)Nc1ccc2c(c1)cc(C)c(=O)n2C	-7	inactive	inactive	–	–
CC(C)CN(C[C@@H](O)[C@H](Cc1ccccc1)NC(=O)O[C@@H]1CO[C@H]2OCC[C@H]21)S(=O)(=O)c1ccc(N)cc1	-7.16	inactive	inactive	–	–
CC1=C(CO)C2(C)CCCC(C)(C)C2C(O)C1O (stereo unspecified)	11.6	inactive	inactive	–	–
CC1(C)CC[C@]2(C(=O)O[C@@H]3O[C@H](CO)[C@@H](O)[C@H](O)[C@H]3O)[C@H](O)C[C@]3(C)C(=CCC4[C@@]5(C)CC[C@H](O[C@@H]6OC[C@@H](O)[C@H](O)[C@H]6O)[C@@](C)(C(=O)O)C5CC[C@]43C)[C@@H]2C1 (stereo partly specified)	-16.8	inactive	inactive	–	–
C=C(C(=O)O)C1CC(O)C2(C)CCCC(C)(O)C2C1 (stereo unspecified)	1.53	inactive	inactive	–	–
CC(=O)O[C@@H]1[C@H](O)[C@@H](O[C@@H]2O[C@@H](C)[C@H](O[C@@H]3OC[C@@H](O)[C@H](O[C@@H]4OC[C@@H](O)[C@H](O)[C@H]4O)[C@H]3O)[C@@H](O[C@@H]3O[C@H](CO)[C@@H](O)[C@H](O)[C@H]3O)[C@H]2O)[C@H](OC(=O)[C@]23CCC(C)(C)C[C@H]2C2=CCC4[C@@]5(C)CC[C@H](O[C@@H]6O[C@H](C(=O)O)[C@@H](O)[C@H](O[C@@H]7OC[C@@H](O)[C@H](O)[C@H]7O)[C@H]6O[C@@H]6O[C@H](CO)[C@H](O)[C@H](O)[C@H]6O)[C@@](C)(C=O)C5CC[C@@]4(C)[C@]2(C)CC3)O[C@@H]1C (stereo partly specified)	-9.16	–	–	5.14% [at 11.2 µM]	-8.36% [at 11.2 µM]
Cc1cc(N2CCCCC2)nc2ccccc12	13.7	inactive	inactive	–	–
CC(O)CCc1ccc(O[C@@H]2O[C@H](CO)[C@@H](O)[C@H](O)[C@H]2O)cc1 (stereo partly specified)	-10.7	inactive	inactive	–	–
COc1cc2occc2c(O[C@@H]2O[C@H](CO)[C@@H](O)[C@H](O)[C@H]2O)c1CCC(=O)O	9.16	inactive	inactive	–	–
COC1C2=C(COC2=O)C2(C)CCCC(C)(CO)C2C1OC(=O)c1ccccc1 (stereo unspecified)	-16	inactive	inactive	–	–
CC(=O)OC[C@H]1O[C@H](O[C@]2(CO)O[C@H](CO)[C@@H](OC(=O)/C=C/c3ccccc3)[C@@H]2O)[C@H](O)[C@@H](O)[C@@H]1O	-0.763	inactive	inactive	–	–
CC1C(=O)CC2C3CCC(C(=O)O)C12CC3(C)CO (stereo unspecified)	9.92	inactive	inactive	–	–
C=C(C)[C@@H]1CC[C@]2(C(=O)O)CC[C@]3(C(=O)O)[C@H](CCC4[C@@]5(C)CCC(=O)C(C)(C)C5CC[C@]43C)C12 (stereo partly specified)	33.9	inactive	inactive	–	–
C=C1Cc2c(Cl)cc3[nH]c4c5c3c2[C@@]2(O)[C@@H]1C[C@@H]2C(C)(C)O[C@H]5C1CC[C@@]2(O)[C@@]35O[C@@H]3[C@H]3OC(C)(C)[C@H]3O[C@H]5CC[C@]2(C)[C@@]41C (stereo partly specified)	-14.5	inactive	inactive	–	–
CC(C)=CCCC1(C)Oc2cc3c(c4c2C2C(O4)C(C)(O)CCC21)CN(C(CCC(=O)O)C(=O)O)C3=O (stereo unspecified)	-3.05	inactive	inactive	–	–
C=C1CCC2C(C)(C(=O)O)CC(O)CC2(C)C1CC/C(C)=C/C(=O)O (stereo unspecified)	-9.92	inactive	inactive	–	–
C/C=C/C[C@@H](C)[C@@H](O)[C@H]1C(=O)N[C@@H](CC)C(=O)N(C)CC(=O)N(C)[C@@H](CC(C)C)C(=O)N[C@@H](C(C)C)C(=O)N(C)[C@@H](CC(C)C)C(=O)N[C@@H](C)C(=O)N[C@H](C)C(=O)N(C)[C@@H](CC(C)C)C(=O)N(C)[C@@H](CC(C)C)C(=O)N(C)[C@H](C(C)C)C(=O)N1C	11.5	inactive	inactive	–	–
C=C1CCC2(OC1)OC1CC3C4CC=C5CC(O)CC(O[C@@H]6OC[C@@H](O)[C@H](O)[C@H]6O)C5(C)C4CCC3(C)C1(O)C2C (stereo partly specified)	5.34	inactive	inactive	–	–
O=C(CCCCCCCCC#CI)Oc1ccccc1	-8.33	inactive	inactive	–	–
